Screening results (PubChem BioAssay)
TEAD-YAP inh = TEAD-YAP interaction inhibition, primary screen, TEAD-YAP interaction inhibitor project, luminescence, HEK-TIYL cells | TEAD-Gal4/YAP UAS-luciferase luminescence | inhibition, % at 9.12 µM | 640,000 tested, 1.4% active; in the data active means inhibition above about 32%
MITF primary = MITF inhibitors, primary screen, biochemical, AlphaScreen, human | AlphaScreen MITF homodimerization, bead proximity signal | 650,000 tested, 0.91% active | inhibition, % at 2.6 µM | AID 1259374, 2018 | Microphthalmia-associated transcription factor (Homo sapiens), O75030; in the data active means inhibition above about 50%
Target sequence (O75030 whole entry, looked up): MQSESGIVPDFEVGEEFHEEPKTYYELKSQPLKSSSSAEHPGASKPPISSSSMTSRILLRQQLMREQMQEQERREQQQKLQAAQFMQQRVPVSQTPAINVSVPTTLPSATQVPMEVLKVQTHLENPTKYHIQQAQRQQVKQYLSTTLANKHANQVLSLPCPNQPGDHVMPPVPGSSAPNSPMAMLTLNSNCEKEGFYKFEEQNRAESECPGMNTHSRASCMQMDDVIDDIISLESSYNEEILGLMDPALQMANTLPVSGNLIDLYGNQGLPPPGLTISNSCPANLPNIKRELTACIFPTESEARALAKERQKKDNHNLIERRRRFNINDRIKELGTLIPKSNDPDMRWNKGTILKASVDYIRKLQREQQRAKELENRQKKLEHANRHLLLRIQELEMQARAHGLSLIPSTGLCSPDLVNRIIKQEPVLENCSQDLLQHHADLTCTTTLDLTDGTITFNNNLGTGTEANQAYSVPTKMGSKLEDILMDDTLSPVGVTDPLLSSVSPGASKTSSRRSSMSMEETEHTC
GPR151 activ = activators of human GPR151, primary screen, cell-based, PathHunter beta-arrestin, luminescence. G-protein coupled receptor 151 (Homo sapiens), Q8TDV0. PathHunter beta-arrestin GPR151 cells. activation, % at 11.2 µM. 650,000 tested, 1% active. AID 1508602, 2020; in the data active means activation above about 4.9%
FBW7 act = FBW7 E3 ligase activators, primary screen, biochemical, AlphaScreen, human. normalized activity (activation), % at 26.1 µM. F-box/WD repeat-containing protein 7 (Homo sapiens), Q969H0. 650,000 tested, 0.13% active. AlphaScreen FBW7–phospho-cyclin E peptide binding, activator screen; in the data active means normalized activity above about 1.9%;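 further: purified mutant Fbw7 with reduced substrate affinity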
GPR151 confirm = GPR151 activators, triplicate retest, confirmation, cell-based, PathHunter beta-arrestin, luminescence; shares compounds with GPR151 activ; GPR151 PathHunter beta-arrestin cells, 90 min; % of EA-reagent control over plate median; activation, % at 11.2 µM; 6,700 tested, under 10 active; AID 1508609, 2020;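 active means mean percent activation across replicates above the confirmation screen cutoff of 4.91%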
GPR119 ag = GPR119 activators in beta-arrestin cells, counter-screen for GPR151 activator project, cell-based, PathHunter beta-arrestin, luminescence, triplicate; shares compounds with GPR151 activ; 90 min; 0 = compound-well median, 100 = enzyme-acceptor control; activation, % at 11.2 µM; 6,700 tested, 0.3% active;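 active means mean percent activation in the counterscreen above 29.09%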;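 further: counterscreen on off-target GPR119 to flag nonselective hits from the GPR151 activator screen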
Of the large screens only hits and unclear results are named; the others gave an inactive call (follow-up assays come after a bar, where shown); ! = repeats disagree. Shown are actives, neighbours in structure and some others; about 3.5% of the full set was active somewhere.

c1ccc(C(c2ccccc2)c2noc(C3CCNCC3)n2)cc1	GPR151 activ 6.9 | GPR151 confirm inactive | GPR119 ag inactive
CCc1nc2ccc(-c3ccc4nc(CC)oc(=O)c4c3)cc2c(=O)o1	GPR151 activ 8.8 | GPR151 confirm inactive | GPR119 ag inactive
CCOC(=O)CSc1ccc(C(=O)OCC)cc1[N+](=O)[O-]	none
COc1nc(NCCO)nc(-c2c(C)nn(C)c2C)n1	GPR151 activ 14 | GPR151 confirm inactive | GPR119 ag inactive
C[C@@H](NCCc1ccc(O)cc1)[C@@H](O)c1ccc(O)cc1	GPR151 activ 6.4! | GPR151 confirm inactive | GPR119 ag inactive
O=C(O)CC(C(=O)O)n1ccnc1 (stereo not given)	none
O=C(CSc1ccccc1)Nc1ccc(Oc2ccc3c(c2)C(=O)NC3=O)cc1	none
O=C(Cn1cc([N+](=O)[O-])cn1)n1cccn1	GPR151 activ 5.5 | GPR151 confirm inactive | GPR119 ag inactive
N#Cc1c(-c2ccncc2)cc(-c2ccc(Cl)cc2)nc1N	GPR151 activ 5.4 | GPR151 confirm inactive | GPR119 ag inactive
Cc1ccc(S(=O)(=O)NCCCOC(C)C)cc1	GPR151 activ 5.0 | GPR151 confirm inactive | GPR119 ag inactive
COc1ccc(CN2C(=O)C3C(C(=O)Nc4cccc(C)c4)C4C=CC3(O4)C2C(=O)NC2CCCCC2C)cc1 (stereo not given)	none
CCOc1ccc(NC(=O)COc2ccccc2Br)cc1	GPR151 activ 5.0 | GPR151 confirm inactive | GPR119 ag inactive
CCOC(=O)c1c(C)n(C)c2c1cc(O)c1ccccc12	GPR151 activ 6.1 | GPR151 confirm inactive | GPR119 ag inactive
Cc1cn2c(=O)c(C(=O)NOCc3cccc(C(F)(F)F)c3)cnc2s1	GPR151 activ 14 | GPR151 confirm inactive | GPR119 ag inactive
COc1ccc(NC(=O)c2ccc(N3C(=O)c4cccc([N+](=O)[O-])c4C3=O)cc2)cc1	none
COc1ccc(/C=N/NC(=O)c2cccc(Br)c2)cc1	none
O=C(CSc1nc2cc(C(=O)NCC3CCCO3)ccc2c(=O)n1Cc1ccco1)NC1CCCCC1 (stereo not given)	GPR151 activ 5.2 | GPR151 confirm inactive | GPR119 ag inactive
COc1cc(CNc2ncn[nH]2)ccc1OCc1cccc(C)c1	GPR151 activ 5.1 | GPR151 confirm inactive | GPR119 ag inactive
CC(=O)N1CCOc2cc(S(=O)(=O)N3CCC(Cc4ccccc4)CC3)c(C)cc21	GPR151 activ 5.0 | GPR151 confirm inactive | GPR119 ag inactive
COc1cccc(C(=O)N2CC[C@H]3[C@H](CCC(=O)N3Cc3cccnc3)C2)c1	none
Cc1nc(CCNC(=O)CC2C(=O)NCCN2Cc2cccc3ccccc23)sc1C (stereo not given)	GPR151 activ 5.5 | GPR151 confirm inactive | GPR119 ag inactive
Cn1c(=O)c2c(ncn2CC(=O)N/N=C/c2ccccc2F)n(C)c1=O	none
CCOCCCNCc1ccccc1OCc1ccccc1	GPR151 activ 13 | GPR151 confirm inactive | GPR119 ag inactive
CC(C)CCNC(=O)c1noc2c1COc1ccccc1-2	GPR151 activ 6.6 | GPR151 confirm inactive | GPR119 ag inactive
CSc1nsc(SC)c1NC(=O)OCC1CCCO1 (stereo not given)	GPR151 activ 6.6 | GPR151 confirm inactive | GPR119 ag inactive
CCCCCOc1ccc(NC(=O)C(C)C)cc1	GPR151 activ 14 | GPR151 confirm inactive | GPR119 ag inactive
COc1ccc(CN2CCN3CCCC3C2C)c(OC)c1OC (stereo not given)	none
Cn1c(/C(C#N)=C\c2cccc(F)c2)nc2ccccc21	none
CCOc1cc(N2CCOCC2)c(OCC)cc1NC(=O)CN(CC)C1CCCCC1	none
Cc1ccc(-c2nc3cc(N)ccc3o2)cc1Cl	none
O=C(c1ccccc1)N1CCN(CC#CC2(O)CCCCC2)CC1	GPR151 activ 10.2 | GPR151 confirm inactive | GPR119 ag inactive
O=C(Cn1cnc2c(cnn2-c2ccccc2Cl)c1=O)N1CCCCC1	none
CC1(C)c2cc(Br)ccc2N2CCC(=O)NC21C (stereo not given)	none
CN(C)S(=O)(=O)c1cccc(COC(=O)/C=C/c2cccc(F)c2)c1	none
COc1ccc(Cl)cc1C(=O)CSc1nnnn1C(C)C	none
CCOc1ccc(C(=O)NCC2CCCN2S(=O)(=O)c2ccccc2)cc1 (stereo not given)	GPR151 activ 5.6 | GPR151 confirm inactive | GPR119 ag inactive
Cc1cc(C)c2c3c(sc2n1)C(=O)N(c1ccc(F)cc1)CC(=O)N3	GPR151 activ 5.6 | GPR151 confirm inactive | GPR119 ag inactive
COc1ccc2[nH]c(=O)c(CN(C)C(=O)c3ccccc3C)cc2c1	none
CN(Cc1nc(-c2cccnc2)no1)S(=O)(=O)c1ccc(Br)cc1	none
O=C(NCc1ccccc1)c1nnc(Cc2cccc(F)c2)o1	GPR151 activ 4.9 | GPR151 confirm inactive | GPR119 ag inactive
CCCCCC(=O)Nc1ccc(N2CCN(CC)CC2)cc1	GPR151 activ 10.8 | GPR151 confirm inactive | GPR119 ag inactive
O=C(CNc1cccc(Br)c1)N/N=C/c1ccc(O)cc1O	none
CCCS(=O)(=O)c1ncc(Cl)c(C(=O)Nc2ccc(CC)cc2)n1	none
CN(c1ccc(C(=O)Nc2ccccc2)cc1)S(=O)(=O)c1ccccc1	none
COc1cc(Nc2nc(Nc3ccccc3)nc3c2ncn3-c2ccsc2)cc(OC)c1OC	none
COc1cc(NC(=O)c2cc(Cl)ccc2[N+](=O)[O-])c(OC)cc1Cl	none
COc1ccccc1-n1c(O)c(C=Nc2cccc(C)c2)c(=O)[nH]c1=S	GPR151 activ 5.1 | GPR151 confirm inactive | GPR119 ag inactive
CC[n+]1cccc2ccc3cccnc3c21	none
Nc1cc(=O)[nH]c(SCC(=O)N2CCN(C(c3ccccc3)c3ccccc3)CC2)n1	GPR151 activ 9.4 | GPR151 confirm inactive | GPR119 ag inactive
CC(C)(C)OC(=O)C(Cl)(C(=O)OC(C)(C)C)c1ncc([N+](=O)[O-])cc1[N+](=O)[O-]	TEAD-YAP inh 55, GPR151 activ 14 | GPR151 confirm inactive | GPR119 ag inactive
CCOC(=O)N1CCN(C(=O)CN2C(=O)CC(C)(C)S(=O)(=O)c3ccccc32)CC1	GPR151 activ 5.9 | GPR151 confirm inactive | GPR119 ag inactive
